Bioassay records (PubChem)
Not all results are given here.
aSyn UTR act: Activators via SNCA 5'UTR binding, MLPCN; alpha-synuclein 5'UTR reporter, activators screen; activity score, % (tested at 7.5 µM), hits read low; 7.1% of 300,000 active; AID 1814; in the data active = activity score below about -60%
An asterisk follows results filed as active.

SMILES | aSyn UTR act
Cc1ccc(-c2cc(-c3ccccc3)nc(Cl)n2)cc1 | -72.0*
Cc1cccc(C(=O)Nc2sc(-c3ccccc3)cc2C(=O)O)c1 | -180.4*
O=C(Nc1ccc(N2CCCCC2)cc1)c1ccccn1 | 113.8
CN(C)c1ccc(Nc2ncnc3ccc(Br)cc23)cc1 | -71.6*
CC1(C)Oc2ccc(NC(=O)c3ccco3)cc2O1 | -168.1*
COc1cccc(C2c3c(oc4ccccc4c3=O)C(=O)N2Cc2ccco2)c1 (stereo unspecified) | -98.8*
CCCN=C(C)C1=C(O)c2ccccc2C1=O | -93.6*
CCC(CC)c1nnc(NC(=O)c2ccc3c(c2)OCO3)s1 | -169.1*
O=C(CCNS(=O)(=O)c1cccs1)N1CCCCCC1 | -102.4*
COc1ccc(OCc2cc(C(=O)N3CCC(c4ccccc4)CC3)no2)c(Cl)c1 | -63.3*
COc1ccc(C(=O)Nc2nnc(C(F)(F)F)s2)cc1 | -143.9*
C=C(C)CSc1nnc(-c2cccc(Cl)c2)n1N | -84.9*
Cc1ccsc1C(=O)OCC(=O)Nc1sccc1C(N)=O | -130.4*
Cc1ccc(Nc2nc(N)nc(CSCCO)n2)cc1 | -111.5*
C/C(=N\N=C(N)N)c1cc(Cl)ccc1Cl | 64.7
O=C(COc1ccc2ccccc2c1)Nc1cccnc1Cl | -77.2*
CN1CCc2c(sc3nc(SCC(=O)NCc4ccco4)n(-c4ccccc4)c(=O)c23)C1 | -84.1*
CCCCCN=Cc1c(C)[nH]n(-c2nc3ccccc3s2)c1=O | 62.5
Cc1cc2cc(CN(Cc3ccco3)S(=O)(=O)c3c(C)ccc4nsnc34)c(=O)[nH]c2cc1C | 88.9
Cc1occc1C(=O)Nc1cc(C(C)(C)C)on1 | -101.4*
CCCc1ccc(-c2cc(NC(=O)CSc3n[nH]c(N)n3)n(-c3ccccc3)n2)cc1 | -141.4*
CCOC(=O)c1sc(Nc2ccccc2)nc1C | -95.8*
O=C(c1ccccc1)c1c(O)nc(-c2ccccc2)n(-c2ccccc2)c1=O | -67.5*
Cc1c(C(=O)Nc2nonc2-c2ccc(F)cc2)oc2ccc(F)cc12 | 54.0
CCOC(=O)c1ccc(COc2ccc(C(C)C)cc2)o1 | -128.5*
SMILES | aSyn UTR act
Cc1cc(NC(=O)CSc2ccc(-c3nc4cc(C)c(C)cc4[nH]3)cn2)no1 | -99.9*
Cc1csc(NC(=O)CCCc2cccs2)n1 | -77.1*
OCCNC(=S)Nc1ccc2c(c1)OCCO2 | -91.4*
CC(=O)c1c(CSc2ccccc2)oc2ccc(O)c(CN(C)C)c12 | -62.7*
O=C(CCN1CCC(c2cccs2)=N1)c1cccs1 | -93.7*
COc1ccc(C=Nc2cccc3c(=O)[nH][nH]c(=O)c23)c2ccccc12 | -67.4*
CCc1ccccc1NC(=S)N=Nc1c(O)n(C)c2ccc(S(=O)(=O)N3CCOCC3)cc12 | 80.5
CC(=O)Oc1c(-c2ccc(Br)o2)oc2ccccc2c1=O | -66.5*
COc1ccc(OCc2cc(C(=O)N3CCCCCC3)no2)c(Cl)c1 | -90.1*
COc1ccc(OC)c(-c2cc(C(=O)Nc3c(C)nn(Cc4ccc(Cl)cc4)c3C)no2)c1 | 58.3
Cc1nc(-c2ccccn2)sc1C(=O)Nc1ccc(F)cc1F | -127.5*
COc1cccc(-c2cc(C(=O)NC3CCCC3)no2)c1 | -115.1*
O=C(Cc1ccccc1)c1ccc2c(c1)OCCO2 | -107.3*
COc1ccc(C2(C)NC(=O)N(CC(=O)Nc3ccc(-c4nc5ccc(C)cc5s4)cc3)C2=O)cc1 (stereo unspecified) | -191.4*
Nc1ccc2nc(SCC(=O)c3ccccc3)sc2c1 | -74.5*
COC(=O)c1sccc1NC(=O)/C=C/c1ccc(Cl)cc1 | -197.4*
COc1cc(NC(=O)c2ccccc2F)ccc1NC(=O)c1cc2ccccc2o1 | -67.2*
c1ccc(CSc2nccc(-c3ccco3)n2)cc1 | -81.5*
CC(C)CCn1c(SCCc2ccccc2)nc2c1c(=O)[nH]c(=O)n2C | 52.6
Cc1ccc(O)c(-c2cc(-c3ccccc3[N+](=O)[O-])[nH]n2)c1 | -94.8*
C#CCN1C(=O)S/C(=C\c2ccc(-c3ccc(C(=O)O)cc3C)o2)C1=O | -190.5*
CC(C)Oc1cccc(C(=O)C2CCCN(C(=O)CCc3cnn(C)c3)C2)c1 (stereo unspecified) | -77.0*
CCOC(=O)c1c(C)[nH]c(C(=O)OCc2ccc(F)cc2)c1C | -170.0*
CN(C)c1ccc(NC(=O)c2sc(SCC(=O)Nc3nccs3)nc2N)cc1 | -156.0*
O=c1sc2ccccc2n1COc1ccc(Cl)cc1 | -89.6*
SMILES | aSyn UTR act
c1ccc(COc2ccc(OCCCCN3CCCCC3)cc2)cc1 | -81.9*
O=C(Nc1ccc(CN2CCOCC2)cc1)c1ccc(-c2cccc(Cl)c2)o1 | -83.4*
COc1ccc2c(c1)O[C@@H](c1cccc(C(F)(F)F)c1)[C@H](O)C2=O | 62.4
Cc1cc(NC(=O)Nc2ccc(C)c(C)c2)no1 | -122.7*
O=C(CSc1nnc(NC(=O)c2ccccc2F)s1)NCc1ccco1 | -79.8*
CCOC(=O)c1[nH]c(C)c(C(=O)Nc2ccc(C)c(Cl)c2)c1C | -91.7*
Cc1c(C(=O)NCc2ccco2)sc2nc(-c3ccccc3)cn12 | -83.0*
CCN1CCN(c2cc(C)c3cc(NC(=O)CCC(=O)N4CCN(c5ccccc5OC)CC4)ccc3n2)CC1 | -62.4*
COC(=O)c1cnc(Oc2ccc(NC(=O)NC(=O)c3ccccc3Cl)cc2)cc1C(F)(F)F | -62.7*
COc1cc(Cl)ccc1OCc1cc(C(=O)N(C)Cc2cccc3cnccc23)no1 | -76.7*
CN(c1ccc(OCC(=O)Nc2nc(-c3ccccc3)cs2)cc1)S(=O)(=O)c1ccc(F)cc1 | -87.6*
CC(=O)N/C(N)=N/c1nc2cc([N+](=O)[O-])ccc2o1 | -97.5*
Cc1ccnc(NC(=O)CCCc2ccccc2)c1 | -181.6*
Cc1ccc(C(=O)Nc2nc(C)c(C)s2)o1 | -114.2*
COc1ccc(-c2oc3ccccc3c(=O)c2OC(C)=O)cc1 | -174.0*
Cc1csc(NC(=O)Cc2c(F)cccc2Cl)n1 | -131.2*
O=C(Nc1ccccc1)c1ccc2c(c1)OCCO2 | -87.3*
CCCCc1ccc(-c2csc(/C(C#N)=C\c3ccco3)n2)cc1 | -106.2*
Cc1c(C(=O)Nc2ccc3c(c2)CCC3)cccc1[N+](=O)[O-] | -204.0*
CN(C(=O)c1ccco1)c1nnc(-c2ccc(F)cc2)s1 | -199.6*
CCOc1ccc(NC(=O)Nc2cccc(C)n2)cc1 | -142.9*
COc1cccc(NC(=O)c2cc3cccc(OC)c3o/c2=N\O)c1 | -80.8*
COc1cc2[nH]c(-c3ccc(C)cc3)cc(=O)c2cc1OC | -75.5*
Cc1cc([N+](=O)[O-])ccc1NC(=O)c1cc2ccccc2o1 | -115.2*
COc1ccc(Cl)cc1C(=O)O/N=C(\N)c1ccc(Cl)cc1 | -267.0*
SMILES | aSyn UTR act
c1ccc(-c2nc3ccccc3[nH]2)cc1 | -138.4*
COC(=O)/C(C#N)=C/c1c(N2CCN(c3ccccc3)CC2)nc2ccccn2c1=O | -65.0*
O=C(Nc1ccc(Cl)c(Cl)c1)Nc1nccs1 | -63.8*
C=CCc1cccc(CNc2cnc3ccccc3c2)c1O | -94.5*
Cc1cccc(NC(=S)NNC(=O)c2csc3c2CCCC3)c1 | -125.3*
CCN(CC)C(=O)c1sc2nc(-c3ccc(OC)cc3)cn2c1C | -150.5*
O=C(Nc1cccc(F)c1)NC1CCCCC1 | -156.3*
O=C(CSc1ccccn1)Nc1nc2ccccc2s1 | -62.6*
CN(C)c1nc(F)c(F)c(S(=O)(=O)c2ccccc2)c1F | -93.9*
Cc1nc2cc(NC(=O)c3ccc([N+](=O)[O-])s3)ccc2s1 | 76.5
O=C(Nc1ccccc1O)c1ccccc1O | -133.4*
O=C1c2ccccc2NC(c2ccccc2Cl)N1N=C1CCCCCC1 (stereo unspecified) | -178.7*
Cc1ccc(C(=O)/C=C\Nc2ccc(C)c(C)c2)cc1 | -194.7*
CC(C)C1CC(=O)NC(SCC(=O)Nc2ccc(Br)cc2)=C1C#N (stereo unspecified) | -74.2*
Cc1ccc(NC(=O)CSc2n[nH]c(-c3ccccn3)n2)cc1 | 58.5
